Inconclusive results are not listed. Calls of active or inactive are those of the source. How the source made its calls: active means hit-call score of the fitted dose curve at least 0.9, where 1 is the maximum; inconclusive means response in the unintended direction; inactive means score below 0.9.
Each compound was assayed on Japanese medaka Peroxisome Proliferator-activated Receptor alpha (PPARa), gene 100304458 (assay: ATG_jmPPARa_EcoTox2: Attagene TRANS-FACTORIAL EcoTox-2 HepG2 Assay for Japanese medaka Peroxisome Proliferator-activated Receptor alpha (PPARa)).
Description: ATG_EcoTox2 is a cell-based, multiplexed assay created by modifying the existing Attagene TRANS-FACTORIAL system to include a panel of nuclear receptors from some or all the following species: human (Homo sapiens), african clawed frog (Xenopus laevis), rainbow trout (Oncorhynchus mykiss), japanese medaka (Oryzias latipes), and zebrafish (Danio rerio). The ECOTOX2-FACTORIAL format uses HepG2, a human liver cell line, with measurements taken at 24 hours after chemical dosing in a 24-well plate. ATG_jmPPARa_EcoTox2 is one of 29 assay components calculated in the ATG_EcoTox2 assay. It is designed to make measurements of mRNA induction, a form of inducible reporter, as detected with fluorescence intensity signals by Reverse transcription polymerase chain reaction (RT-PCR) and Capillary electrophoresis technology.The assay endpoint ATG_jmPPARa_EcoTox2 was analyzed in the positive analysis fitting direction relative to DMSO as the negative control and baseline of activity. Using a type of inducible reporter, measures of mRNA for gain-of-signal activity can be used to understand the reporter gene at the transcription factor-level as they relate to the gene PPARa. Furthermore, this assay endpoint can be referred to as a […], because this assay has produced multiple assay endpoints where this one serves a reporter gene function. To generalize the intended target to other relatable targets, this assay endpoint is annotated to the nuclear receptor intended target family, where the subfamily is non-steroidal.
Human liver HepG2 cells are transiently transfected with multiple reporter transcription units (MRTUs) in 6-well plates using FuGene 6 reagent (Roche; 3 ml FuGene/1 mg DNA). The MRTU constructs are regulated by a cis-regulating element (promoter). Each RTU expresses a GAL4-UAS that regulates the transcription of a nearby target reporter gene sequence. A major difference between the CIS and TRANS system is that in CIS activities of endogenous TFs are measured, whereas the TRANS assay evaluates changes in activities of exogenous, chimeric NR-Gal4 proteins. […] At the end of 24 hour incubation, total RNA was isolated using TriZol reagent (Invitrogen). The isolated RNA is then reverse-transcribed using oligo(dT) primer and Mo-MLV reverse transcriptase (Invitrogen) with DNAse I (Ambion) treatment for 30 min. The one-tenth of the produced cDNA was amplified by PCR using Taq DNA polymerase (Invitrogen) and two reporter sequence-specific primers. […] The fragments were purified using Qiaquick PCR columns (Qiagen), analyzed on an ABI 3130xL genetic analyzer (Applied Biosystems) with peak positions identified by using a set of X-rhodamine (ROX)-labeled MapMarker1000 molecular weight standards (BioVentures). […]

Row | Structure (SMILES) | AC50 | outcome
1 | CCCCOCN(C(=O)CCl)c1c(CC)cccc1CC | 50 µM (active) | –
2 | [Cl][Sn]([c]1ccccc1)([c]1ccccc1)[c]1ccccc1 | 0.473 µM (active) | –
3 | O=S(=O)(O)C(F)(F)C(F)(F)C(F)(F)C(F)(F)C(F)(F)C(F)(F)F | – | inactive
4 | O=C(O)C(F)(F)C(F)(F)C(F)(F)C(F)(F)C(F)(F)C(F)(F)C(F)(F)F | 75 µM (active) | –

Reference: PubChem BioAssay AID2284348 (EPA ToxCast)
